Structures are written as SMILES. For some assays here: Measured potencies and affinities stand elsewhere.

The values below come from ChEMBL document CHEMBL3988442, “University of Dundee, Small-Polar-MMV Screening Library” (2021).

What all share (parameters): scale not given: direction of the effect not stated beside the values
The target in experiment [1] is Protein translocase subunit SecA (Escherichia coli (strain K12)) (UniProt P10408). In words: Assay to Identify E. coli SecA ATPase Inhibitors. The class given is functional. The following applies: 30 µM.
Experiment [2] concerns the target T1, Ubiquitin-activating enzyme e1, putative (Leishmania donovani (strain BPK282A1)) (UniProt E9BSI1).
T1 sequence (whole entry): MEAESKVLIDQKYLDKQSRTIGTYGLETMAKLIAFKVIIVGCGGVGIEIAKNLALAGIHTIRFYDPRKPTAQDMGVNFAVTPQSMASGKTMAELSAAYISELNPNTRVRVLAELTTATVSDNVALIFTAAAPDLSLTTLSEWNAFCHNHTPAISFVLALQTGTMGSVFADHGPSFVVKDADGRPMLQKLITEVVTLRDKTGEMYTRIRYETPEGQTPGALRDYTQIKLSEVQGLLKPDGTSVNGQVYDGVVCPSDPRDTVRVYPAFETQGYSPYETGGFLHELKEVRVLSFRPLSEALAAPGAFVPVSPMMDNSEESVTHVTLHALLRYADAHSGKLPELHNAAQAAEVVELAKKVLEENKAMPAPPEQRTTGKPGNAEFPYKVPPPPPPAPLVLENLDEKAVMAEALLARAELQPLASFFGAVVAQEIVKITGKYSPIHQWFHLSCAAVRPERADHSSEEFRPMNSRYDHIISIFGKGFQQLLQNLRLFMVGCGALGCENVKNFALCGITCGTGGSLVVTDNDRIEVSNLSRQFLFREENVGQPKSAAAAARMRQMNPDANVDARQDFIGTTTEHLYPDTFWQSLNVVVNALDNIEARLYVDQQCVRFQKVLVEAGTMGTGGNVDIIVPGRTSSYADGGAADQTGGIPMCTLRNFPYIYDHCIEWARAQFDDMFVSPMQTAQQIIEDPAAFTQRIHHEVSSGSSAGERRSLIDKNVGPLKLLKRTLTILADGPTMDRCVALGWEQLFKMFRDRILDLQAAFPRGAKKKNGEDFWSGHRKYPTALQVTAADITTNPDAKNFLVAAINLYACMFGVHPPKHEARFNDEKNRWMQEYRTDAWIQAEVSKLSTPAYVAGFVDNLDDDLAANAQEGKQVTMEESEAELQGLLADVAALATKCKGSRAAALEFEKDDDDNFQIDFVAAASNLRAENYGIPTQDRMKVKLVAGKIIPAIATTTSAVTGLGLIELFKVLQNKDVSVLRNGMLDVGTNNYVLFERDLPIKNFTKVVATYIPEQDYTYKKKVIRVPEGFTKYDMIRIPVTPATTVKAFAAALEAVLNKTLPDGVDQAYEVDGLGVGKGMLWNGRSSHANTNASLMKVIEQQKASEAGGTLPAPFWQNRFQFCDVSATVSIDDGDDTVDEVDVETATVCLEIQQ
Description: Leishmania donovani Ubiquitin Activating Enzyme (LdE1). Format: functional. The note with it: 30 µM.

The target of experiment [3] is AMP-activated protein kinase, AMPK (Homo sapiens) (UniProt P54646+O43741+P54619+Q9UGJ0+Q9Y478+Q13131+Q9UGI9). Description: AMP-dependent Kinase enzyme assay. An in vitro enzyme assay that detects ADP turnover that is directly proportional to AMPK activity. This uses naive AMPK that is activated during the assay with MK-8722. The class given is functional. The note with it: 30 µM.

Experiment [4] concerns the target Sialic acid-binding Ig-like lectin 9 (Homo sapiens) (UniProt Q9Y336). In words: Hs-Siglec9 ALPHAscreen SOP 20170721. The note with it: 10 µM. A general note: Alpha assays give light when donor and acceptor beads are brought close together.
The test system of experiment [5] is Trypanosoma cruzi. Description: Trypanosoma cruzi phosphomannomutase and mannose-1-phosphate guanylyltransferase assay. Format: functional. The following applies: 10 µM.
In experiment [6] the target is T2, Arginase-2, mitochondrial (Homo sapiens) (UniProt P78540).
T2 sequence (whole entry): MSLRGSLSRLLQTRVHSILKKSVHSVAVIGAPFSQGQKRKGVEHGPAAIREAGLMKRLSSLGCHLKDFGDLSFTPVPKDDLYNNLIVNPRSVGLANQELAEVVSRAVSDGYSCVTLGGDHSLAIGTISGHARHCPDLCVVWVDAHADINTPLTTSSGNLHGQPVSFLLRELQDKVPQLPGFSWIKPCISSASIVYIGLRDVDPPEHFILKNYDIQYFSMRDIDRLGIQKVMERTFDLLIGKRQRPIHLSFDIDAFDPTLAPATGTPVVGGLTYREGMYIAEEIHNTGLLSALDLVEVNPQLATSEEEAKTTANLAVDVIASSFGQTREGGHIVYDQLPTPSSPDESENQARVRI
In words: in vitro enzyme assay to detect the production of urea directly proportional to the activity of Arginase II. Also: in the data most compounds retested in dose-response had high values. The class given is functional. The following applies: 33.3 µM.

Experiment [7] concerns the target T3, Proteasome subunit beta (Trypanosoma cruzi) (UniProt O96673).
T3 sequence (whole entry): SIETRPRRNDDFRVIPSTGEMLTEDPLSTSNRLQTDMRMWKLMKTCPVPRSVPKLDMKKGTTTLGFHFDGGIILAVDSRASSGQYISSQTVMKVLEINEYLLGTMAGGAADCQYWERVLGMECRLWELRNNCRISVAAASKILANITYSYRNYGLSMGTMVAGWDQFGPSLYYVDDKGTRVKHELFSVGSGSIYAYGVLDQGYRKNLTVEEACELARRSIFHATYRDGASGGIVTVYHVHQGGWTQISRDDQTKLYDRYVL
Description: Trypanosoma cruzi proteasome chymotrypsin-like activity (TcProtChymo) assay. Also: in the data most compounds retested in dose-response had high values. The class given is functional. The following applies: 9.37 µM.

For experiment [8], the species on record is Homo sapiens. In words: To identify inhibition of the IFN signalling (Jak-Stat) pathway via expression of an eGFP reporter gene under the control of an IFN-stimulated response element (ISRE) containing MxA promoter. The class given is functional. The following applies: 30 µM. For orientation: In a reporter assay the amount or activity of a reporter protein is the signal.

The target of experiment [9] is T4, Tyrosyl-tRNA synthetase, putative (Trypanosoma cruzi (strain CL Brener)) (UniProt Q4DSP6).
T4 sequence (whole entry): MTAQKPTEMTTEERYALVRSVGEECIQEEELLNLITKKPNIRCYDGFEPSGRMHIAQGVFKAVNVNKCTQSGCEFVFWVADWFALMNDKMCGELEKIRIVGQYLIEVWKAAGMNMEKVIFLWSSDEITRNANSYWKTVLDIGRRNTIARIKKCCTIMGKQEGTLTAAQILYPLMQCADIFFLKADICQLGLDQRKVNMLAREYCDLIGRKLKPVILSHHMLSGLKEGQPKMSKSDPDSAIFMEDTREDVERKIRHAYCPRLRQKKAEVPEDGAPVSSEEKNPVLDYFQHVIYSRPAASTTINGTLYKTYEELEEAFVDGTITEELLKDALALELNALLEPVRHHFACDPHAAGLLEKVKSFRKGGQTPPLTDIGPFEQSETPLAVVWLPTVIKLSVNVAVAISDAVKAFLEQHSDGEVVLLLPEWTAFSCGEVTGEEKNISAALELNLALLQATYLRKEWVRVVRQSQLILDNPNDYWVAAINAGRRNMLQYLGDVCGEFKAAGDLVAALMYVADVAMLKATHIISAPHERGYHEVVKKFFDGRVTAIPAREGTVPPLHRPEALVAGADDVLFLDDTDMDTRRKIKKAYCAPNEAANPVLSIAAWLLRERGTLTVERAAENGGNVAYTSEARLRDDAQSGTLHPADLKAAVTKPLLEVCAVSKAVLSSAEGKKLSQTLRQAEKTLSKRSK
Description: Trypanosoma cruzi tyrosyl tRNA synthetase (TcYRS) _High Tyrosine SOP. Also: in the data most compounds retested in dose-response had high values. Format: functional. The note with it: 30 µM.

Experiment [10] concerns the target T4, Tyrosyl-tRNA synthetase, putative (Trypanosoma cruzi (strain CL Brener)). In words: Trypanosoma cruzi tyrosyl tRNA synthetase (TcYRS) SOP. The class given is functional. The note with it: 30 µM.
In experiment [11] the target is Chromo domain-containing protein 1 (Saccharomyces cerevisiae (strain ATCC 204508 / S288c) (Baker's yeast)) (UniProt P32657). In words: ScCHD-1 Enzyme Inhibition Assay. Also: in the data most compounds retested in dose-response had high values. The note with it: 30 µM. Format: functional.
Sequence of Chromo domain-containing protein 1 (Saccharomyces cerevisiae (strain ATCC 204508 / S288c) (Baker's yeast)) (P32657 whole entry, the tested form may be a part): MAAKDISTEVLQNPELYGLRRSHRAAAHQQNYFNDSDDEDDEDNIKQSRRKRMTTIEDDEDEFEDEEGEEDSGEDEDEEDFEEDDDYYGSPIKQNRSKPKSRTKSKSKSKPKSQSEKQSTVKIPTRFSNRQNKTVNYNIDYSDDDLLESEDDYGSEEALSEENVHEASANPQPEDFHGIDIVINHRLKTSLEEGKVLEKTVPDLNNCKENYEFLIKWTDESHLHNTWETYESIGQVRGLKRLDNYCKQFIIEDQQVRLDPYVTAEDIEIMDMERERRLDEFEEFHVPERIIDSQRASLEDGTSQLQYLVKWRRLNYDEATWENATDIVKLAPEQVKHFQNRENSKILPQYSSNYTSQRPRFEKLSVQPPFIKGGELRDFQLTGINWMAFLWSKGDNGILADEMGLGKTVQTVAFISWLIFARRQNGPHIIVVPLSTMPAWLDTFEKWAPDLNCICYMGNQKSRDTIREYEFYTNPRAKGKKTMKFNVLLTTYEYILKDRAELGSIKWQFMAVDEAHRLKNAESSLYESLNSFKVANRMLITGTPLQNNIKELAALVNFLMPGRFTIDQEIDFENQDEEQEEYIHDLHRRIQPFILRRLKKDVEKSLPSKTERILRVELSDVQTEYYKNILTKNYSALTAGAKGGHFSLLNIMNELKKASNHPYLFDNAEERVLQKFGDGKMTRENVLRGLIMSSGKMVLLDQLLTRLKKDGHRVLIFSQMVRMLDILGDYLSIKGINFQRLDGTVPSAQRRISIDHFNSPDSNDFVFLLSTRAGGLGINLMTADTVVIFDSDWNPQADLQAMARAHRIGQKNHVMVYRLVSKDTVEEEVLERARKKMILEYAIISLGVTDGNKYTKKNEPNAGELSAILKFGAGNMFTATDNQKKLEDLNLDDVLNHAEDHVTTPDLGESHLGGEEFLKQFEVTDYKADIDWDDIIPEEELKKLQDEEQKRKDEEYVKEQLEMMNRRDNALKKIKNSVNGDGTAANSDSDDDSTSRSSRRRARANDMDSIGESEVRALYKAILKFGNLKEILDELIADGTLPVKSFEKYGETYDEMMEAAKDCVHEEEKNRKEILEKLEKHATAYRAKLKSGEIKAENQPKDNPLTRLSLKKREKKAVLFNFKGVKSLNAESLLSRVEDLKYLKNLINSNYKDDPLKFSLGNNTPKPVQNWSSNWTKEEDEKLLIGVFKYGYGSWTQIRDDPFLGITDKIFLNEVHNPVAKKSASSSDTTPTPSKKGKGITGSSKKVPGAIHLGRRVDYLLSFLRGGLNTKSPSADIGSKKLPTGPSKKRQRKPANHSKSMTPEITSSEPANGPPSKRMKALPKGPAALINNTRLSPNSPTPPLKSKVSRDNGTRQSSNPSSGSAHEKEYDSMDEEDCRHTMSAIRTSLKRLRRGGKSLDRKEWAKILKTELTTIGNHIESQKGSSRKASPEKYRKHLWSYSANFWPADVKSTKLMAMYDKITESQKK

Sequence of Protein translocase subunit SecA (Escherichia coli (strain K12)) (P10408 whole entry): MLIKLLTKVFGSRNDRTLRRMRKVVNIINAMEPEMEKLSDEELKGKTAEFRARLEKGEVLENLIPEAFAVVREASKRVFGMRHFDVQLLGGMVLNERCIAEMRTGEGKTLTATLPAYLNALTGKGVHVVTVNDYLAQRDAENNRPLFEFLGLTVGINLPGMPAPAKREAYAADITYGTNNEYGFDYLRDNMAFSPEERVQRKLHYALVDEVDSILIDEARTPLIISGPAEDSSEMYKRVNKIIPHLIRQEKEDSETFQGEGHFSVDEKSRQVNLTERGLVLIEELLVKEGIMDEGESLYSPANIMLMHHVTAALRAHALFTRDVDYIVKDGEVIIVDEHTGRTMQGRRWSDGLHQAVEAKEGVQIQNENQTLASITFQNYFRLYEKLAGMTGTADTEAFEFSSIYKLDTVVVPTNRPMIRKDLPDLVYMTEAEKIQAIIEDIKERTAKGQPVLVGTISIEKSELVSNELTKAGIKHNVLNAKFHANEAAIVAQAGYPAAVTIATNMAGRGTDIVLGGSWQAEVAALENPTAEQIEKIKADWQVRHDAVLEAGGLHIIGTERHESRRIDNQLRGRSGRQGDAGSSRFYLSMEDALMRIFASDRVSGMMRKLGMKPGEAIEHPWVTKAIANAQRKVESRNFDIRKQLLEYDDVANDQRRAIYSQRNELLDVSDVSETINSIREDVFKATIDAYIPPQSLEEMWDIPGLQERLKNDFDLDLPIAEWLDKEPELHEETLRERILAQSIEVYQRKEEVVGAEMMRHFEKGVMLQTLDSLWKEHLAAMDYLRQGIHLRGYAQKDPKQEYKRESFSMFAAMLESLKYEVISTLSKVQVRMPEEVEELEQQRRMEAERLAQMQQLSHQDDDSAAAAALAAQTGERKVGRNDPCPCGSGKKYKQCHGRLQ
Sequence of Sialic acid-binding Ig-like lectin 9 (Homo sapiens) (Q9Y336 whole entry): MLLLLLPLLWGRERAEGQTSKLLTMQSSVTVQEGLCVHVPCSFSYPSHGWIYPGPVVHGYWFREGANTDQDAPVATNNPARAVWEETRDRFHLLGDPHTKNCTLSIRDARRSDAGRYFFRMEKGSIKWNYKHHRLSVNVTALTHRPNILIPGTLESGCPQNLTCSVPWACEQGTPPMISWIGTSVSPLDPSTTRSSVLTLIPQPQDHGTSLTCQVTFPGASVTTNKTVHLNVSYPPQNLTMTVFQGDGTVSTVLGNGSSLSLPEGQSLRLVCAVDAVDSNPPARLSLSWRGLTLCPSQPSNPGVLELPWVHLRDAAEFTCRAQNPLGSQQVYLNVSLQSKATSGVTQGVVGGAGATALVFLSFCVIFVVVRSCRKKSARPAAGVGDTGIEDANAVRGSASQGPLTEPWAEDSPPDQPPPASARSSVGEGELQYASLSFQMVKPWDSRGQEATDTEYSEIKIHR

Turning to `COc1cc2nc(C)n(CC(=O)O)c(=O)c2cc1OC`, the Percent Effect in [1] is -4.09%; in experiment [2], 6.67%; in experiment [3], 6.76%; in [4] it was 2.01%; in experiment [5] it was -0.982%; in [6], 1.23%. The Percent Effect in [7] is 13.1%; in [8], 19.2%; in experiment [9], 8.47%; in experiment [10], 12.8%; in [11], -7.94%.
Take `CN(C)CCN1C[C@@H]2CN(C(=O)c3ccsc3)C[C@@H]2C1=O`: the Percent Effect in experiment [1] is -7.36%; in experiment [2], 5.2%; in experiment [3], 0.643%; in [4], 5.55%; in [5] it was -3.25%; in experiment [6], 0%. The Percent Effect worked out at 5.66% in experiment [7]; 20.3% in experiment [8]; 0% in experiment [9]; 1.24% in experiment [10]; 1.29% in [11].
Regarding `CS(=O)(=O)c1ccc(CNC(=O)N2CCC(C(N)=O)C2)cc1` (stereo not given), the Percent Effect in experiment [1] was -5.24%; in [2], 25.3%; in experiment [3], -8.85%; in [4] it was 3.98%; in experiment [5], 8.78%; in [6] it was -3.04%. The Percent Effect in [7] was 14.2%; in [8], 0.909%; in [9], 8.37%; in experiment [10] it was 26.6%; in experiment [11], -5.74%.
In the case of `CN(C)C(=O)N1CCn2nc(CNC(=O)CCC(F)(F)F)cc2C1`, the Percent Effect was 0.369% in experiment [1]; 6.94% in experiment [2]; -0.273% in experiment [3]; 2.6% in experiment [4]; 4.18% in experiment [5]; 13.7% in experiment [6]. The Percent Effect is 10.3% in experiment [7]; 15% in [8]; 6.32% in experiment [9]; 15.4% in [10]; -4.37% in experiment [11].
With `Fc1cccc(-c2nc(CN3CCOC(Cn4cncn4)C3)co2)c1` (stereo not given), the Percent Effect in [1] is -1.25%; in [2], 0%; in experiment [3], 1.03%; in experiment [4] it was 1.46%; in experiment [5] it was 8.97%; in experiment [6], -1.14%. Further, the Percent Effect was 4.67% in experiment [7]; -3.37% in experiment [8]; 0.493% in [9]; 3.8% in experiment [10]; -3.88% in experiment [11].
As to `Cn1cc(CN2CCn3cc(CNC(=O)c4cccn4C)nc3C2)cn1`, the Percent Effect in experiment [1] is -0.61%; in experiment [2], 0%; in experiment [3], 12.6%; in experiment [4], 0.00498%; in [5] it was -0.394%; in experiment [6] it was -0.699%. Moreover, the Percent Effect is -4.32% in experiment [7]; 3.52% in experiment [8]; 4.25% in [9]; 6.41% in experiment [10]; 5.91% in [11].
As for `CCn1ccnc1CN1CCCC(CO)(Cc2cccc(Cl)c2)C1` (stereo not given), the Percent Effect was -5.53% in experiment [1]; 2.7% in experiment [2]; -2.31% in experiment [3]; 28.9% in [4]; 3.23% in experiment [5]; -1.24% in experiment [6]. Further, the Percent Effect is 3.18% in experiment [7]; -2.28% in [8]; 2.15% in experiment [9]; 11.1% in experiment [10]; -1.59% in [11].
Turning to `FC(F)(F)Cn1ccnc1CN1CCOC(Cn2cccn2)C1` (stereo not given), the Percent Effect in experiment [1] is -5.79%; in experiment [2], 6.33%; in experiment [3], 6.8%; in experiment [4] it was 1.11%; in [5], -2.36%; in [6], -1.5%. Further, the Percent Effect was 1.54% in experiment [7]; 13.3% in experiment [8]; 1.04% in experiment [9]; 15.2% in experiment [10]; -6.67% in experiment [11].
In the case of `Cn1cc(CN2CCc3onc(COc4cccnc4)c3C2)cn1`, the Percent Effect in experiment [1] is 6.35%; in experiment [2] it was 14.7%; in [3] it was 17.2%; in experiment [4], -10.2%; in experiment [5], -9.43%; in experiment [6] it was -5.11%. Besides, the Percent Effect is 16.6% in experiment [7]; 11.8% in experiment [8]; 0% in [9]; 5.13% in experiment [10]; -10.7% in experiment [11].
`Cc1cnn(C2CCCN(C(=O)c3ccnc(-n4ccnc4)c3)C2)c1` (stereo not given): the Percent Effect in experiment [1] is -2.31%; in experiment [2], 8.86%; in experiment [3] it was 2.83%; in experiment [4] it was 0.259%; in experiment [5] it was -0.513%; in experiment [6] it was 3.66%. Also, the Percent Effect in experiment [7] was 8.23%; in [8] it was 0.141%; in experiment [9] it was 4.17%; in [10], 17.7%; in [11], -27.2%.
